Results: PubChem BioAssay

Test: compound effects on lung adenocarcinoma cell viability – A549, calcein-AM fluorescence, 48 h, basal, profiling panel (AID 1162); also: test concentration not given here
Conditions: higher = more signal

With `CN1CCC(CCCO)=CC1c1ccc(CN2CCCC2)cc1` (stereo not drawn) as the compound, how does the z-score read?
The z-score was -0.701.

Which z-score does the source give for `C=C[C@H](C)[C@@H](O)c1ccc(O)c2ccccc12` here?
Its z-score is -0.573.

For `COCCOC(=O)N1C(=O)[C@@]2(c3cc(C#CC4=CCCCC4)ccc31)[C@H](C(=O)N1CCc3cc(OC)c(OC)cc3C1)[C@H]1C(=O)O[C@H](c3ccccc3)[C@H](c3ccccc3)N1[C@@H]2c1ccccc1OCCO`, which z-score is on record?
Its z-score is 0.145.

With `COC(=O)C1=CC(CCCO)=CC(C2CC2)N(Cc2sc3ccccc3c2Cl)C=C1C(=O)OC` (stereo not drawn) as the compound, how does the z-score read?
The z-score was -0.637.

Which z-score does the source give for `NC(=O)NCC#Cc1ccc2c(c1)[C@]1(C(=O)N2)[C@H](C(=O)N2CCCCCCC2)[C@H]2C(=O)O[C@H](c3ccccc3)[C@H](c3ccccc3)N2[C@@H]1c1ccc(OCCO)cc1` here?
Its z-score is -0.0962.

With `COc1ccccc1CN1C(=O)c2ccccc2[C@@H](C(=O)NCCN2CCOCC2)[C@@H]1c1ccc(CO)cc1` as the compound, how does the z-score read?
The z-score was 0.61.

For `O=c1cccc(C=Cc2ccccc2)o1`, which z-score is on record?
Its z-score is -0.523.

Which z-score does the source give for `C=C[C@@H](COC(C)=O)N(Cc1ccc([N+](=O)[O-])cc1)S(=O)(=O)c1ccc(Br)cc1` here?
The z-score was 1.97.

For `CC(C)C(=C=CC[C@@H](O)c1ccccc1OCCO)C[C@@H](O)c1ccccn1`, which z-score is on record?
Its z-score is -0.158.

With `CCCCC=C[C@@H](NC(=O)c1ccc(C(=O)OC)cc1)c1ccccc1` as the compound, how does the z-score read?
Its z-score is -1.19.

Which z-score does the source give for `O=c1oc(-c2ccccc2)nc2cc(Br)ccc12` here?
The z-score was -0.423.

With `C=CC(COC(C)=O)NS(=O)(=O)c1ccc(Br)cc1` (stereo not drawn) as the compound, how does the z-score read?
The z-score was -0.0852.

Which z-score does the source give for `CS(=O)(=O)CCOC(=O)C1=CC(CCCO)=CC(c2cccs2)N(Cc2cc3c(cc2Br)OCO3)C=C1C(=O)OCCS(C)(=O)=O` (stereo not drawn) here?
Its z-score is 1.55.

For `CCC[C@@H]1C=C(C(=O)O)[C@H](c2ccc(C)cc2)N1S(=O)(=O)c1ccc(C)cc1`, which z-score is on record?
Its z-score is -0.85.

With `CC(C)NC(=O)[C@@H]1c2ccccc2C(=O)N(Cc2ccccc2)[C@H]1c1ccc(CO)cc1` as the compound, how does the z-score read?
The z-score was 0.831.

Which z-score does the source give for `Cc1ccc(S[C@]2(C(=O)NCc3ccccc3)CC(=O)N(Cc3ccccc3)[C@@H]2c2ccc(CO)cc2)cc1` here?
The z-score was 0.778.

Which z-score does the source give for `COC(=O)c1ccc(C(O)C2C=CC3C(=O)N(C)C(=O)C3N2NC(=O)OC(C)(C)C)o1` (stereo not drawn) here?
Its z-score is 0.441.

For `COc1ccc(C(=O)Nc2cccc(CN3C(=O)[C@]4(O[C@H](CC(=O)N5CCC[C@H]5CO)[C@@H]([Si](C)(C)c5ccc(OC)cc5)[C@@H]4C)c4ccccc43)c2)cc1`, which z-score is on record?
The z-score was -0.806.

Which z-score does the source give for `CC(C)Cc1ccc(CN2CC[C@@H](NS(=O)(=O)c3ccccc3)C2)cc1` here?
The z-score was -0.977.

Which z-score does the source give for `C=CCC(OC(C)=O)[C@@H]1[C@@H](N(Cc2cccc3ccccc23)C(=O)c2cccc3ccccc23)c2cc(OCCCO)ccc2N1C(=O)c1ccc2ccccc2n1` (stereo partly drawn) here?
Its z-score is -0.7.

With `COCCOC(=O)N1C(=O)[C@@]2(c3cc(C#CCNC(N)=O)ccc31)[C@H](c1ccc(OCCO)cc1)N1[C@H](c3ccccc3)[C@H](c3ccccc3)OC(=O)[C@H]1[C@@H]2C(=O)N1CCc2cc(OC)c(OC)cc2C1` as the compound, how does the z-score read?
The z-score was 1.24.

Which z-score does the source give for `O=C1C=CC(=O)[C@@H]2CC(COc3ccccc3)=C3[C@@H](CCc4ccccc4)OB(O)C[C@@H]3[C@H]12` here?
The z-score was -0.491.

Which z-score does the source give for `[N-]=[N+]=NCc1ccccc1[C@@H]1OC(c2ccc(OCCCO)cc2)=N[C@]1(Cc1ccccc1N=[N+]=[N-])C(=O)NCc1ccccc1` here?
The z-score was 0.103.

With `NCCCCCCNC(=O)[C@H]1C[C@H]2C(=O)NCC(=O)N2[C@H]1c1cccc(OCCO)c1` as the compound, how does the z-score read?
Its z-score is 2.15.

Which z-score does the source give for `CCCCCN1CC=CC23O[C@@H]4/C=C\CCC(C)OC(=O)C4[C@H]2C(=O)N(CCCCCO)[C@@H]3C1=O` (stereo partly drawn) here?
Its z-score is -0.213.

For `O=C(NCc1ccccc1)[C@]1(CCS(=O)(=O)c2ccccc2)N=C(c2ccc(OCCCO)cc2)O[C@@H]1c1ccccc1`, which z-score is on record?
The z-score was -0.649.

With `C=CC(=C)C1=CCO[C@@H]1[C@H]1CCCN1S(=O)(=O)c1ccccc1[N+](=O)[O-]` as the compound, how does the z-score read?
Its z-score is -0.387.

Which z-score does the source give for `COc1ccc(C(=O)Nc2cccc(CN3C(=O)[C@@]4(O[C@@H](CCn5cc(CCO)nn5)[C@H]([Si](C)(C)c5ccc(OC)cc5)[C@H]4C)c4ccccc43)c2)cc1` here?
The z-score was -1.31.

For `CCCC[C@H]1OB(O)C[C@H]2C1=C(C)C[C@H]1C(=O)N(Cc3ccccc3)C(=O)[C@H]12`, which z-score is on record?
Its z-score is 0.601.

Which z-score does the source give for `COc1ccc(NN2C(C(O)c3ccc(OC)c(OCc4ccccc4)c3)C=CC3C(=O)N(C4CCCCC4)C(=O)C32)cc1` (stereo not drawn) here?
The z-score was 0.412.

For `COCC(=C=CC[C@H](O)c1ccc(OCCO)cc1)C[C@H](O)c1cc(Cl)cc(Cl)c1O`, which z-score is on record?
Its z-score is -1.05.

Which z-score does the source give for `O=C/C=C/c1ccc2c(c1)OCO2` here?
Its z-score is 0.115.

For `Cc1ccc(S[C@]2(C(=O)NCC(C)C)CC(=O)N(Cc3ccccc3Cl)[C@@H]2c2ccc(CO)cc2)cc1`, which z-score is on record?
Its z-score is 1.63.
